An excerpt weighted towards active compounds, which were near 31% of everything screened.
CYP2C9 inh = human CYP2C9 inhibition. 20% of 96,000 active. inhibition, % at 5 µM. CYP2C9 Supersomes, luciferin-H conversion, luminescence. P11712;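 active means blocking of liver enzyme CYP2C9 beyond about 50% at 5 µM, limit read from the data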
Target sequence (P11712 whole entry, looked up): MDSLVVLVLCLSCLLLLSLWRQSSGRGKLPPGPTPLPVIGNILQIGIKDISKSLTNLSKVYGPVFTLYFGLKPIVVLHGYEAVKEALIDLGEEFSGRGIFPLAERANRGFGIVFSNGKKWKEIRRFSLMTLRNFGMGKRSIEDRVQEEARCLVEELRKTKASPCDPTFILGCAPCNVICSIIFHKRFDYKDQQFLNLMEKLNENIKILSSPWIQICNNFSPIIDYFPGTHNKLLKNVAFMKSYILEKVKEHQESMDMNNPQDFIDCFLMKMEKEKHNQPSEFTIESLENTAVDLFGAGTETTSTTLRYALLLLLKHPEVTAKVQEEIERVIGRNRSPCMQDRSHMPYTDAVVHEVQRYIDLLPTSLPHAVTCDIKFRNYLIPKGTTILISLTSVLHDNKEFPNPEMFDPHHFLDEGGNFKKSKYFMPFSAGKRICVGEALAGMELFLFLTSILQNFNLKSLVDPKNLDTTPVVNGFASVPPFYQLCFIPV
CYP2C19 inh = blocks human cytochrome P450 2C19 | AID 778 | CYP2C19 Supersomes, luciferin-H EGE luminescence, 30 min | inhibition, % at 5 µM | P33261 | 21% of 96,000 active;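 active means CYP2C19 inhibition above a set limit at 5 µM in the primary screen, cut at about 50% in these data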;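 further: plate controls were negative control wells for no effect and 2.5 mM tranylcypromine positive control for full effect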
CYP2C19 act = cytochrome P450 2C19 (human) activation; recombinant CYP2C19, luciferin-H EGE luminescence; stronger effect = higher value; 0 = fully inhibited enzyme, 1 = untreated enzyme; activation factor at 5 µM; 96,000 tested, under 10 active; AID 1025;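 active means activation factor of at least 2 at 5 µM in the primary screen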;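 further: 0 = wells with 2.5 mM tranylcypromine and 1 = vehicle-only wells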
PLAP act = activates human placental alkaline phosphatase | P05187 | purified PLAP enzyme, luminescent substrate read-out; stronger effect = higher value | activation fold at 20 µM | 1.2% of 96,000 active | AID 696; in the data active means activation fold above about 2
CYP2C9 act = increases human cytochrome P450 2C9 activity; P11712; recombinant CYP2C9, luciferin-H conversion, luminescence; stronger effect = higher value; factor 1 = untreated enzyme, 0 = blocked; activation factor at 5 µM; 1.4% of 96,000 active; AID 1024;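 active means activation factor of 2 or more for CYP2C9 at a 5 µM dose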;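 further: 0 = sulfaphenazole-blocked wells and 1 = vehicle-only wells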
* hit, by the source's call.

SMILES	CYP2C9 inh	CYP2C19 inh	CYP2C19 act	PLAP act	CYP2C9 act
CCOC(=O)C1=C(C)NC(=O)NC1C (stereo not given)	-5	-5	1.1	0.8	1.1
c1cnc(SCCOc2ccc3c(c2)CCC3)nc1	23	14	0.9	0.8	0.8
O=C(/C=N\O)NCCCNCc1ccccc1	5	0	1	1	1
CCCCNC(=O)c1cc(-c2ccc(OC)cc2)on1	20	47	0.5	1.3	0.8
COc1cc(C)c(Cl)c(C)c1S(=O)(=O)NCc1ccc2c(c1)OCO2	-36	25	0.8	1	1.4
Clc1ccc(CSc2nnc(-c3c[nH]c4ccccc34)o2)cc1	20	5	1	0.9	0.8
Cc1ccc(C(=O)c2cc([N+](=O)[O-])ccc2N2CCN(C)CC2)cc1	17	12	0.9	1.2	0.8
CCc1nnc2n1N=C(c1ccc(-c3cc(Cl)ccc3Cl)o1)CS2	37	31	0.7	1.2	0.6
O=C(CCNc1ccc(Cl)c(C(F)(F)F)c1)c1ccco1	46	76*	0.2	0.9	0.5
CCOC(=O)c1c(NC(=O)c2ccco2)sc(C(=O)N2CCCC2)c1C	56*	44	0.6	1	0.4
C/C(Nc1ccccc1)=C(/C#N)C(N)=O	-17	-7	1.1	1	1.2
N#CCCNc1ccc(OCCC#N)cc1	39	-7	1.1	1	0.6
Cc1ccc(NCc2ccccc2OCc2ccccc2F)cc1	41	57*	0.4	0.9	0.6
COc1cccc(-c2nnc(SCc3ccc(C#N)cc3)n2Cc2ccco2)c1	95*	91*	0.1	1.4	0.1
COc1ccc(C2(O)CCN(Cc3nnnn3Cc3ccc(F)cc3)CC2)cc1	-2	-8	1.1	1.3	1
CCOc1cc(C(=O)NC(C)c2ccncc2)cc(OCC)c1OCC (stereo not given)	80*	80*	0.2	1.8	0.2
Cc1cc(C)c(C)c(OCC(=O)N2CCOCC2)c1	-80	67*	0.3	1.4	1.8
O/N=C1/CCc2nonc2/C1=N/O	-5	-11	1.1	1.2	1.1
Cc1ccc(C2CC(=O)N3CN(c4ccc(Br)cc4)CSC3=C2C#N)o1 (stereo not given)	98*	90*	0.1	1	0
O=[N+]([O-])c1cc(C(F)(F)F)ccc1NCCNC(=S)Nc1ccc(Cl)cc1	68*	35	0.6	0.7	0.3
O=C(Nc1ccccc1)N1CCn2c1nc1ccccc12	66*	18	0.8	0.9	0.3
C#CCOC(=O)c1ccccc1C(=O)N(CC)CC	4	8	0.9	1	1
CCOC(=O)C1C(=O)NC(SC)=C(C#N)C1c1ccccc1F (stereo not given)	42	91*	0.1	1.2	0.6
Cn1c(=O)cc(SCC(=O)Nc2cccnc2)c2ccccc21	-102	18	0.8	1	2*
COc1ccc(N(CC(=O)Nc2nccs2)S(=O)(=O)c2c(C)nn(C)c2C)cc1	64*	58*	0.4	1.1	0.4
SMILES	CYP2C9 inh	CYP2C19 inh	CYP2C19 act	PLAP act	CYP2C9 act
CC1S/C(=C(\C#N)C(=O)NCc2ccco2)N(c2ccc(F)cc2)C1=O (stereo not given)	2	9	0.9	1.2	1
CCOC(=O)c1c(NC(=O)CC2SC(=NC)N(C)C2=O)sc(C)c1C (stereo not given)	32	34	0.7	1.7	0.7
COc1ccc(C(=O)COC(=O)CCn2nnc(-c3cccc(O)c3OC)n2)cc1	0	8	0.9	0.9	1
COc1ccc(NS(=O)(=O)c2ccc(NS(=O)(=O)c3ccc(C)cc3)cc2)nn1	66*	-3	1	1	0.3
O=C(O)CN(c1ccc(F)cc1)S(=O)(=O)c1ccc2c(c1)OCCO2	24	10	0.9	1	0.8
O=Cc1c(Sc2ccccc2)nc2ccccn2c1=O	29	72*	0.3	1	0.7
Cc1onc(-c2ccccc2Cl)c1C(=O)Nc1sc2c(c1C#N)CCC2	100*	98*	0	1.3	0
CCCCCCCOC(=O)c1ccc(OC(=O)c2cccnc2)cc1	17	13	0.9	1.4	0.8
COc1cccc(-c2cc3c(-n4cccc4)ncnc3o2)c1	9	4	1	0.9	0.9
COc1ccc(S(=O)(=O)Cc2ccc(C(=O)NCCCN(C)c3ccccc3)o2)cc1	98*	47	0.5	1.4	0
C=CCn1c(-c2ccccc2)nc2nc3ccccc3nc21	26	8	0.9	0.8	0.7
COc1cc(CNc2cccc(F)c2)cc(Br)c1O	14	16	0.8	1.4	0.9
CCC(C)(C)NC(=O)C(c1ccc(C)cc1)N(Cc1ccco1)C(=O)CCC(=O)Nc1nccs1 (stereo not given)	8	-6	1.1	0.9	0.9
CC(=O)OCC(OC(C)=O)C(OC(C)=O)C(OC(C)=O)C(=O)Nc1ccccc1C (stereo not given)	4	-2	1	1	1
Cc1ccc(S(=O)(=O)Nc2cc(NC(=O)CN3CCOCC3)ccc2Cl)cc1	86*	33	0.7	1.4	0.1
CC1CCc2nc(NC(=O)c3ccc(S(=O)(=O)N4CCCc5ccccc54)cc3)sc2C1 (stereo not given)	54*	1	1	0.9	0.5
COc1ccc(C(=O)/C=C/c2ccc(OC)c(COc3ccc(F)cc3)c2)cc1	52*	30	0.7	0.9	0.5
COc1cc(C(=O)Nc2ccccc2-c2nnn(CC(N)=O)n2)cc(OC)c1OC	78*	-17	1.2	1	0.2
O=C(CC1CCCCC1)OCn1nnc2ccccc2c1=O	38	69*	0.3	1	0.6
COc1ccc(OCC(=O)Nc2cc(-c3nn(C)c(=O)c4ccccc34)ccc2OC)cc1	22	39	0.6	1.1	0.8
O=C(CCCc1c[nH]c2ccccc12)N1CCN(c2ccc(N3CCOCC3)nn2)CC1	32	58*	0.4	1.7	0.7
O=C(Nc1cc(Cl)ccn1)C1CCN(S(=O)(=O)c2cccs2)CC1	-10	34	0.7	0.8	1.1
CCOC(=O)C1CCN(C(=O)c2ccc3c(c2)OCO3)CC1	22	43	0.6	0.8	0.8
CCOc1ccc2[nH]c(=O)c(CN(Cc3cccs3)Cc3nnnn3C(C)(C)C)cc2c1	2	4	1	0.9	1
COc1ccc(NC(=S)Nc2ccc3nc(C)c(C)nc3c2)cc1	47	21	0.8	0.9	0.5
